According to PubChem BioAssay (NCATS):
Records with an inconclusive call do not appear. Where a call stands in place of a potency, no number is given. A number with no mark means an inactive call. Activity calls are given as the source filed them. Calls follow the shape of the dose curve; as a rule, active = well fitted curve in the direction sought with a large enough effect; inconclusive = small, poorly fitted or top-dose-only effect, or another doubt; inactive = no such curve, though single readings can be large; an effect the other way counts as inactive or inconclusive.

How the values were obtained:
[1] = target: Rap guanine nucleotide exchange factor 3 (Homo sapiens) (UniProt O95398); assay: Confirmatory qHTS for agonist of cAMP-regulated guanine nucleotide exchange factor 3 (EPAC1) (AID 1645881);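 also: EPAC1 catalysed release of BODIPY-GDP from Rap1B seen as fluorescence loss; nearly all actives have a fitted effect of over 75% in size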
Sequence of Rap guanine nucleotide exchange factor 3 (Homo sapiens) (O95398 whole entry, looked up): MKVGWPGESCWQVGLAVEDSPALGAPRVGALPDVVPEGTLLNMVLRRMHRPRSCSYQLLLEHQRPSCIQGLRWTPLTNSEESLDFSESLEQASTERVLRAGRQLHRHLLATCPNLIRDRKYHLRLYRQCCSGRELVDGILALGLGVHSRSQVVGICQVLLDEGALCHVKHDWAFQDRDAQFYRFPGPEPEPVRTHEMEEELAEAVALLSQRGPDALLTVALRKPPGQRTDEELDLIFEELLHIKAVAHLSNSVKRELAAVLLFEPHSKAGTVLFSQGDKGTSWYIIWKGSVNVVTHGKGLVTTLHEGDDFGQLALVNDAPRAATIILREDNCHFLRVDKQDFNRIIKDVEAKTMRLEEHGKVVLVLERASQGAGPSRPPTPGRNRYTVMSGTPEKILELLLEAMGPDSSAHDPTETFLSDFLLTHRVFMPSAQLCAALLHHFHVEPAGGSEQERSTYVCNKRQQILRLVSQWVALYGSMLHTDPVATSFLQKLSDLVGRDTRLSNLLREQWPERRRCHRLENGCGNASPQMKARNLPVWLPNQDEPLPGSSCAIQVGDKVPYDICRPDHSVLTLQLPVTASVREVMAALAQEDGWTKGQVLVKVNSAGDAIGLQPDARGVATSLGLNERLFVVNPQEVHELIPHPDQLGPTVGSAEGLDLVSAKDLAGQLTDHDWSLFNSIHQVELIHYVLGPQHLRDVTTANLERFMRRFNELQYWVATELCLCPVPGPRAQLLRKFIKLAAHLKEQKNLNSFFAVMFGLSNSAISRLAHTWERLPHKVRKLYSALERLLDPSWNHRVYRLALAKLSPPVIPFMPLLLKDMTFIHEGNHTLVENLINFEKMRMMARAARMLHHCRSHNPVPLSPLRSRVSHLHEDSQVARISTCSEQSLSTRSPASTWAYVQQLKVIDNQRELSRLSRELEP

[2] = target: Rap guanine nucleotide exchange factor 4 (Homo sapiens) (UniProt Q8WZA2); assay: Confirmatory qHTS for agonist of cAMP-regulated guanine nucleotide exchange factor 4 (EPAC2) (AID 1645884);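 also: nucleotide exchange releases bodipy-GDP from Rap1 and this lowers its fluorescence; nearly all actives have a fitted effect of over 65% in size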
Sequence of Rap guanine nucleotide exchange factor 4 (Homo sapiens) (Q8WZA2 whole entry, looked up): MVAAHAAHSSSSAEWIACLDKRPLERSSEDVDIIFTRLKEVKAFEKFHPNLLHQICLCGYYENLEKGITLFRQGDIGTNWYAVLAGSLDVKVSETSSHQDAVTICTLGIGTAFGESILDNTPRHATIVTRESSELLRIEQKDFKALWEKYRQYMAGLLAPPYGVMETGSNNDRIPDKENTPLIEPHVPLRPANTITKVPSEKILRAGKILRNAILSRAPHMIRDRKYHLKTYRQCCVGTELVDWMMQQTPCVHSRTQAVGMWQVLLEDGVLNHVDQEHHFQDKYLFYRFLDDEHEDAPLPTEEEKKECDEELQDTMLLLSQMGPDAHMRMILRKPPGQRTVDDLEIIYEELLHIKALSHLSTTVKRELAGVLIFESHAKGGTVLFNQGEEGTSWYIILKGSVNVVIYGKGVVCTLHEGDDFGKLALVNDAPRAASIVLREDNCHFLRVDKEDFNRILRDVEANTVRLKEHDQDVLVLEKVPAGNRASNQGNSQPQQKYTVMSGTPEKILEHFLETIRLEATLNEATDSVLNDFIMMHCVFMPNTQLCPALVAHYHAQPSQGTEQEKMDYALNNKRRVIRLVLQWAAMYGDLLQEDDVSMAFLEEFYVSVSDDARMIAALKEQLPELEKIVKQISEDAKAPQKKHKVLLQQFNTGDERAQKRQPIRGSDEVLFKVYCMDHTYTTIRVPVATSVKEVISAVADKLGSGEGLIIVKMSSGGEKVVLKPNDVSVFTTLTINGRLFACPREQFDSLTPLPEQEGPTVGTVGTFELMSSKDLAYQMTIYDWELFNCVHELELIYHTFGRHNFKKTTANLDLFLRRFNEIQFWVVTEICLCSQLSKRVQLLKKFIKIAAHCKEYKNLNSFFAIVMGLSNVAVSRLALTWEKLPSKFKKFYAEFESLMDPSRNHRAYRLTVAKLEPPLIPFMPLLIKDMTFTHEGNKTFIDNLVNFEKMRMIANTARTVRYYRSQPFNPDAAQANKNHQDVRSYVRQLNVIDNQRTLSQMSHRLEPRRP

[3] = target: Rap guanine nucleotide exchange factor 4 (Homo sapiens) (UniProt Q8WZA2); assay: Confirmatory qHTS for antagonist of cAMP-regulated guanine nucleotide exchange factor 4 (EPAC2) (AID 1645885); also: nearly all actives have a fitted effect of over 25% in size; also: potency is read from the fitted curve at half-maximal effect
[4] = target: Rap guanine nucleotide exchange factor 3 (Homo sapiens) (UniProt O95398); assay: Counterscreen qHTS for antagonist of cAMP-regulated guanine nucleotide exchange factor 3 (EPAC1) (AID 1645888);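 also: fluorescence loss as bound BODIPY-GDP is released from Rap1B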
Summary of the method: (§1)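 Measured: fluorescence of BODIPY-GDP bound to Rap1B, which falls as exchange proceeds. Conditions include 50 uM competing GDP, 5 and 30 min reads, and a later cAMP challenge for antagonist detection.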

[5] = target: Rap guanine nucleotide exchange factor 3 (Homo sapiens) (UniProt O95398); assay: Counterscreen qHTS for agonist of cAMP-regulated guanine nucleotide exchange factor 3 (EPAC1) (AID 1645889); also: nearly all actives have a fitted effect of over 40% in size
Summary of the method: as §1

| SMILES | Potency [1] | Potency [2] | Potency [3] | Potency [4] | Potency [5] | activation [2] | activity change, negative = inhibition [4] | activation [5] | outcome [3] |
| --- | --- | --- | --- | --- | --- | --- | --- | --- | --- |
| CN(C)c1ccc(C=C(C#N)C(=O)c2ccccc2)cc1Br | inactive | inactive | inactive | inactive | inactive | – | – | – | – |
| COc1ccc(O)c(/C=N/NC(=O)c2ccc(N3CCCC3=O)cc2)c1 | inactive | inactive | inactive | inactive | inactive | – | – | – | – |
| Cc1cc2oc(=O)c(CC(=O)O)c(C)c2c2occ(-c3ccccc3)c12 | inactive | inactive | inactive | inactive | inactive | – | – | – | – |
| Cc1cc(Br)cc(Cl)c1OC(=O)c1ccncc1 | inactive | inactive | 37.9 µM (active) | inactive | inactive | – | – | – | – |
| Cc1ccc(C(=O)Nc2cccc(-c3ccc(N4CCOCC4)nn3)c2)cc1C | inactive | inactive | inactive | inactive | – | – | – | – | – |
| CCC(C)n1c(SCC(=O)Nc2ccc3[nH]c(=O)[nH]c3c2)nc2ccccc2c1=O (centres undefined) | inactive | – | inactive | – | – | 1.51% [at 17.1 µM, percent relative to cAMP agonist control] | -15% [at 30.8 µM] | 13.5% [at 30.8 µM] | – |
| Cc1ccc2nc(-c3ccc(NC(=O)CSc4nccc(=O)[nH]4)cc3)sc2c1 | inactive | inactive | inactive | inactive | inactive | – | – | – | – |
| CCOC(=O)C1=C(CC)OC(N)=C(C#N)C1c1ccc(F)cc1F (centres undefined) | inactive | inactive | inactive | inactive | inactive | – | – | – | – |
| CCCCOc1c(Br)cc(/C=N/O)cc1OCC | inactive | – | inactive | – | – | 6.54% [at 17.1 µM, percent relative to cAMP agonist control] | -12% [at 30.8 µM] | 5.43% [at 30.8 µM] | – |
| Cc1nn(-c2ccc(F)cc2)c(-n2cccc2)c1C(=O)N1CCN(c2ccc(F)cc2)CC1 | inactive | inactive | – | inactive | inactive | – | – | – | inactive [at 12.7 µM] |
| Oc1c(C(Nc2nccs2)c2ccc(C(F)(F)F)cc2)ccc2cccnc12 (centres undefined) | inactive | – | inactive | – | – | -2.43% [at 17.1 µM, percent relative to cAMP agonist control] | -18% [at 30.8 µM] | 3.72% [at 30.8 µM] | – |
| N#C/C(=N\Nc1cccc(C(F)(F)F)c1)C(=O)c1ccsc1 | inactive | inactive | inactive | inactive | inactive | – | – | – | – |
| Cc1nn(-c2ccccc2)c(Cl)c1/C=C1\SC(=S)N(CCCCCC(=O)O)C1=O | inactive | – | inactive | – | – | -0.0903% [at 17.1 µM, percent relative to cAMP agonist control] | -15.3% [at 30.8 µM] | 22.3% [at 30.8 µM] | – |
| CC(C)(C)NC(=O)NC(=O)CN1CCN(S(=O)(=O)c2ccc3c(c2)CCCC3)CC1 | inactive | – | inactive | – | – | -5.51% [at 17.1 µM, percent relative to cAMP agonist control] | -44% [at 30.8 µM] | 6.75% [at 30.8 µM] | – |
| COCCn1c(SCC(=O)c2c(C)[nH]c3ccccc23)nc2cc(C(=O)NC(C)C)ccc2c1=O | inactive | inactive | inactive | inactive | inactive | – | – | – | – |
| Cc1ccc(C)c(Nc2cc(C)nc(-c3ccccc3O)n2)c1 | inactive | – | inactive | – | – | 10% [at 17.1 µM, percent relative to cAMP agonist control] | -8.51% [at 30.8 µM] | 7.83% [at 30.8 µM] | – |
| N#C/C(=C/c1ccc(-c2ccc(S(N)(=O)=O)cc2)o1)c1nc2ccccc2s1 | inactive | – | inactive | – | – | -24.7% [at 17.1 µM, percent relative to cAMP agonist control] | 5.29% [at 30.8 µM] | -62% [at 30.8 µM] | – |
| CCOc1cc(/C=C(/C#N)c2ccc(Cl)cc2)cc(Cl)c1OCC(=O)O | inactive | – | inactive | – | – | 3.22% [at 17.1 µM, percent relative to cAMP agonist control] | -8.72% [at 30.8 µM] | 10.8% [at 30.8 µM] | – |
| CC(=Cc1ccccc1)C=C1SC(=S)N(CCCC(=O)Nc2ccc(C(=O)O)cc2)C1=O | inactive | inactive | inactive | inactive | inactive | – | – | – | – |
| COc1ccccc1Cc1c(-c2ccco2)nc2c(C)cc(Br)cn12 | inactive | – | inactive | – | – | 7.54% [at 17.1 µM, percent relative to cAMP agonist control] | -14.6% [at 30.8 µM] | 13.2% [at 30.8 µM] | – |
